TEAD-YAP inh = TEAD-YAP interaction inhibition, primary screen, TEAD-YAP interaction inhibitor project, luminescence, HEK-TIYL cells | actives 1.4% (n = 640,000) | TEAD-Gal4/YAP UAS-luciferase luminescence | inhibition, % at 9.12 µM; in the data active = inhibition above about 32%;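 note: 0% = median of test compound wells and 100% = reference inhibitor wells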
GPR151 ag = activators of human GPR151, primary screen, cell-based, PathHunter beta-arrestin, luminescence. G-protein coupled receptor 151 (Homo sapiens), Q8TDV0. PathHunter beta-arrestin GPR151 cells. activation, % at 11.2 µM. actives 1% (n = 650,000). AID 1508602, 2020; in the data active = activation above about 4.9%;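 note: 0% = median of compound wells and 100% = cells with positive control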
Target sequence (Q8TDV0 whole entry, looked up): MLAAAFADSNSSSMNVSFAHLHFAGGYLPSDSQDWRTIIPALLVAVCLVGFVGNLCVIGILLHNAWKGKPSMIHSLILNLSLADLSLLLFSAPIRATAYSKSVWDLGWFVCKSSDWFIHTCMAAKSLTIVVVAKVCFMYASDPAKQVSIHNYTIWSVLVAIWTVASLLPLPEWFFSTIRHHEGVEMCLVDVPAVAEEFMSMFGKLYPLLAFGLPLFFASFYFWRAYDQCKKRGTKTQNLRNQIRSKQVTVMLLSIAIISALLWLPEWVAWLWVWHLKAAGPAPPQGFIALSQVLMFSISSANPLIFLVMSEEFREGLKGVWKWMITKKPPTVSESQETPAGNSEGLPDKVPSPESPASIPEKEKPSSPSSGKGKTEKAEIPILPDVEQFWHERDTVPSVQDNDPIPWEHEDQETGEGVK
FBW7 act = FBW7 E3 ligase activators, primary screen, biochemical, AlphaScreen, human; normalized activity (activation), % at 26.1 µM; F-box/WD repeat-containing protein 7 (Homo sapiens), Q969H0; actives 0.13% (n = 650,000); AlphaScreen FBW7–phospho-cyclin E peptide binding, activator screen; in the data active = normalized activity above about 1.9%;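 note: purified mutant Fbw7 with reduced substrate affinity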
MITF inh = MITF inhibitors, primary screen, biochemical, AlphaScreen, human | Microphthalmia-associated transcription factor (Homo sapiens), O75030 | AlphaScreen MITF homodimerization, bead proximity signal | inhibition, % at 2.6 µM | actives 0.91% (n = 650,000); in the data active = inhibition above about 50%;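 note: 0% = vehicle wells with protein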
* = called active by the depositor; ! = not confirmed by another sample. In the library only some 3.4% were active in any assay of this set; here they are far more common.

SMILES	TEAD-YAP inh	GPR151 ag	FBW7 act	MITF inh
COc1cccc(NC(=O)CSc2nnc(-c3ccncc3)n2-c2ccccc2C)c1	14.4	-0.3	0.0	-22.5
CN(C(=O)CN1C(=O)COc2c1cc(Cl)c1cccnc21)C1CCCCC1	-5.6	-0.1	-0.4	-5.7
O=C(Nc1cc(=O)[nH]c(=O)[nH]1)c1cc(Cl)ccc1Cl	51.8*	0.9	-0.1	6.6
CC(=O)N1CCC(N(C(=O)CCC(=O)O)C2CC2)CC1	-4.8	0.2	4.6*	14.4
Cc1nnc2c(NCc3ccc4c(c3)OCO4)nc3ccccc3n12	-5.0	0.6	-0.2	5.7
O=C1CN(S(=O)(=O)c2ccc3[nH]c4c(c3c2)CCCC4)c2ccccc2N1	61.8*	0.5	0.1	-14.8
Cc1cccc(C(=O)Nc2ncc([N+](=O)[O-])s2)c1	54.6*	-10.6	-0.1	-5.4
Cc1[nH]ccc2c1[nH]c1cc(=O)ccc12	37.0*!	-1.2	0.2	27.2
O=C(CCl)N(Cc1cccs1)c1ccc2c(c1)OCCO2	37.2*	-1.1	0.4	3.3
CC(O)c1ccc(Nc2nccc(-c3cccc(NS(C)(=O)=O)c3)n2)cc1 (centres undefined)	76.5*	0.9	1.0	12.5
CCCCNC1CCN(c2cccc(NC(=O)c3ccccc3OC)c2)CC1	41.3*	2.7	0.3	29.4
O=C(CCl)N(c1ccccc1)c1ccccc1	66.4*	-2.5	-0.1	24.5
Clc1ccc2nc(-c3ccc4c(c3)OCO4)cn2c1	73.2*	-9.1	0.1	-16.1
Cc1ccc(N/C(N)=N/c2nc(CSc3nnc(C)s3)cc(=O)[nH]2)c(C)c1	44.4*	-0.1	0.0	16.8
CC(=O)NC(Nc1nnc(-c2ccccc2)s1)C(Cl)(Cl)Cl (centres undefined)	21.6	3.3	0.1	-6.1
Cc1cc(C)c(S(=O)(=O)NCc2csc(-c3cccnc3)n2)c(C)c1	-13.4	-0.7	1.3	21.6
CSc1ccccc1C(=O)Nc1nc(-c2ccc(C#N)cc2)cs1	-2.3	2.8	-0.1	-7.2
CCOC(=O)C1(CC2CC2)CCN(S(=O)(=O)c2cc(Cl)ccc2OC)CC1	-2.1	-0.2	0.2	12.5
O=C(NCCc1ccccc1)c1ccc(OC2CCN(C(=O)c3ccoc3)CC2)cc1	52.7*	1.3	-0.2	10.7
COc1ccccc1-c1cncc(-c2cccc(NC(C)=O)c2)n1	-19.1	0.8	0.1	4.5
CC(C)(C)c1ccc(Oc2c(C(F)(F)F)oc3c(CN4CCCC4)c(O)ccc3c2=O)cc1	36.1*	-0.1	0.2	10.4
Cc1nc2nc(C)c(CCC(=O)N3CC(C)CC(C)C3)c(C)n2n1 (centres undefined)	2.2	-0.1	0.1	2.4
c1cc(N2CCOCC2)ncc1-c1nc(NCCN2CCOCC2)c2ncn(C3CCCCC3)c2n1	-8.1	-0.7	0.3	10.5
COC(=O)CSC1=C(C#N)C(c2ccc(C)o2)CC(=O)N1 (centres undefined)	56.4*	1.0	0.1	6.6
CN(C)c1ccc(NC(=S)c2ccccn2)cc1	92.6*	-9.1	-1.3	33.4
SMILES	TEAD-YAP inh	GPR151 ag	FBW7 act	MITF inh
O=C(NCc1ccc(C(F)(F)F)nc1)c1ccc2cncc(-c3ccccc3)c2n1	48.7*	1.5	-0.2	12.8
CC(=O)NC(Nc1nnc(-c2ccc(C)cc2)s1)C(Cl)(Cl)Cl (centres undefined)	49.3*	-0.6	-0.1	8.2
COc1ccc(OCC(=O)Nc2ccc(-c3nc4cc(C(C)C)ccc4o3)cc2)cc1	47.9*	-0.5	0.1	3.5
O=C(N/N=C/c1cc(Cl)cc(Cl)c1O)c1ccncc1	32.3*	-0.6	-0.3	95.6*
CCCOc1ccc(-c2nc3cc(Cl)ccc3c(=O)o2)cc1	-3.9	-0.6	-0.1	-11.5
CCOC(=O)c1c(C)oc2c1cc(NS(=O)(=O)c1ccc(OC)cc1)c1ccccc12	51.2*	-0.1	0.0	9.6
NC(=O)CSc1nc2ncnc(N)c2[nH]1	-4.3	0.6	-0.1	17.6
Clc1ccc(-c2cn3ccccc3n2)cc1	-10.6	-7.9	0.0	-3.4
O=C(CSc1nnc2ccc(-c3ccc(F)cc3)nn12)NCCc1ccccc1	-2.8	-1.5	0.3	-0.8
COc1ccccc1OCCN1C(=O)C(=O)c2cc(Br)ccc21	34.0*	0.1	-0.1	-0.4
OCCCNc1cc(-c2cccc(C(F)(F)F)c2)nc(-c2ccccn2)n1	33.0*	1.7	-0.3	18.4
COc1ccc(-c2cnn3ccc(NCCO)nc23)cc1OC	57.1*	-0.4	0.2	-4.1
O=C(O)c1cc(-c2ccc([N+](=O)[O-])o2)c(Cl)cc1Cl	5.6	-0.2	0.0	5.1
COc1cc(OC)cc(C(=O)NNC(=O)Nc2ccc(Cl)c(Cl)c2)c1	6.2	-1.8	0.1	11.3
COc1ccc(/C=C/C(=O)N2CCc3ccccc32)cc1	74.1*	-7.0	0.0	7.6
Cc1c(Cc2ccccc2)c(=O)oc2cc(OCc3ccccc3)ccc12	-6.5	1.8	0.0	-1.4
Cc1nnc(SCC(=O)Nc2ccc(Cl)c([N+](=O)[O-])c2)s1	13.6	-1.4	-0.2	-2.8
CC(Nc1c(-c2ccccc2)c(=O)c1=O)c1ccccc1 (centres undefined)	39.6*	-2.0	-0.2	-0.1
CS(=O)(=O)N1CCN(C(=S)NCc2ccc(F)cc2)CC1	4.1	-0.6	0.1	5.5
COC(=O)c1cc(Cc2ccccc2)sc1NC(=O)C1(C)CC1(Cl)Cl (centres undefined)	2.7	0.0	0.0	-2.9
COc1cc(C(=O)N/N=C/c2cccc(Br)c2)cc(OC)c1OC	60.4*	-0.1	-0.1	16.1
COc1ccc(CNC(=O)c2cc(-c3ccc(O)cc3)on2)cc1	38.5*	-0.3	-0.1	3.2
CCOC(=O)c1ccc(NC(=O)NNC(=O)c2cc(Br)ccc2O)cc1	-4.1	-1.0	1.1	9.3
CCNC(=O)N1CCCC(N2CCN(Cc3ccc4c(c3)OCO4)CC2)C1 (centres undefined)	-1.9	0.3	0.1	9.1
CCCN(CCC)c1ncnc(N)c1[N+](=O)[O-]	60.7*	-1.6	-0.1	-10.6
SMILES	TEAD-YAP inh	GPR151 ag	FBW7 act	MITF inh
COC(=O)c1cc(OC)c(OC)cc1NC(=S)N1CCCC1	6.9	2.4	-0.1	2.6
COc1ccc(/C=C/C(=O)NCCSc2nc3ccccc3s2)cc1	2.2	0.4	0.4	9.5
C=CCN1C(=Nc2cccnc2)SCC1(O)c1ccc(C)cc1 (centres undefined)	24.7	0.3	-0.3	15.2
Cc1ccc(-c2c(C(=O)Nc3cccc(-c4nc5ncccc5o4)c3C)oc(=O)c3ccccc23)cc1	10.5	1.1	0.0	10.4
Cc1ncn(-c2ccc(Nc3nccc(-c4ccc(C#N)c(N5CCN(C)CC5)c4)n3)cc2)n1	51.0*	-1.9	-0.2	-2.1
CCSc1ccccc1C(=O)Nc1cc(C(=O)OC)cc(C(=O)OC)c1	2.7	-0.3	0.1	-10.7
O=C(Nc1ncc([N+](=O)[O-])s1)c1ccc(Cl)cc1Cl	64.3*	-10.7	-0.1	4.0

Screening data from PubChem.
